Screens (PubChem BioAssay)
The list is not random: actives were taken first. Their share in the collection is about 3.8%.
tim23-1 inh – inhibits growth of tim23-1 mutant yeast; AID 463212; S. cerevisiae tim23-1 growth, BacTiter-Glo luminescence, 24 h; inhibition, % at 20 µM; actives 1.3% (n = 330,000);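 active = growth inhibition of the mutant yeast at or above 50%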;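 note: temperature-sensitive mutant grown at 25 °C; plate controls were DMSO-treated mutant yeast for no effect and medium wells lacking yeast for full effect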
Beta2AR agonist – human beta-2 adrenergic receptor agonism by FAP; Am2.2-beta2AR cells, FAP receptor internalization, flow cytometry; response, % (test concentration not listed); P07550; actives 0.43% (n = 340,000);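 active = response above a set limit, near 3 SD of response in nonfluorescent compounds, cut at about 42% in these data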
Target sequence (P07550 whole entry, looked up): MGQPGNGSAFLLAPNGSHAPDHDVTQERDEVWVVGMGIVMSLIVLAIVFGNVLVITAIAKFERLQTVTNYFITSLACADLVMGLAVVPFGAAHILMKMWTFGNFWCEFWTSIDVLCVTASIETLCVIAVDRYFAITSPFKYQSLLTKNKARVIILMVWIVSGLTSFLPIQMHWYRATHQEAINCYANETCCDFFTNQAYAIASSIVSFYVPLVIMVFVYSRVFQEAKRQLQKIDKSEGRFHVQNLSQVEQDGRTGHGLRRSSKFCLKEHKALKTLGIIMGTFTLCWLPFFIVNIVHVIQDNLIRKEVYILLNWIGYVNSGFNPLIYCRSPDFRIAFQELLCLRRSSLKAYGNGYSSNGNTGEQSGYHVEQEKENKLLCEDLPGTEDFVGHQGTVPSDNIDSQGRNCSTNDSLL
PfHsp90 yeast 2 – inhibits growth of yeast expressing Plasmodium falciparum Hsp90 | inhibition, % at 9.4 µM | actives 0.32% (n = 310,000) | S. cerevisiae expressing PfHsp90, BacTiter-Glo ATP, 48 h; yeast lacking PDR1 and PDR3 efflux regulators;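 active = every replicate shows inhibition above about 80%, whatever the replicate mean, limit read from the data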;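 note: 0% = DMSO neutral controls and 100% = 20 µM radicicol positive controls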
tim10-1 inh – growth inhibitors of tim10-1 mutant yeast; S. cerevisiae tim10-1 ts strain growth, BacTiter-Glo, 24 h; inhibition, % at 20 µM; actives 2.2% (n = 330,000); AID 463190;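 active = inhibition of at least 40%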;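 note: mutant grown at 25 °C; 0% = DMSO wells with yeast and 100% = wells holding no yeast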
TIM10 inh – TIM10 yeast growth inhibition; S. cerevisiae TIM10 strain growth, BacTiter-Glo luminescence, 24 h; inhibition, % at 10 µM; actives 1.4% (n = 330,000);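 active = inhibition of 40% or more at the single tested concentration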;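 note: wild-type TIM10 isogenic control strain grown at permissive 25 °C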
tim23-1 confirm – tim23-1 yeast growth inhibition, confirmed | shares compounds with tim23-1 inh | S. cerevisiae tim23-1 growth, BacTiter-Glo luminescence, 24 h | inhibition, % at 20 µM | actives 83% (n = 4,400) | AID 463218;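 active = inhibition above about 39% in either of two replicate wells at 20 µM, limit read from the data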;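 note: temperature-sensitive tim23-1 mutant grown at 25 °C; 0% = DMSO wells with yeast and 100% = medium wells without yeast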
* marks the source's active call; other numbers are inactive results; . = not tested or not shown.

SMILES	tim23-1 inh	Beta2AR agonist	PfHsp90 yeast 2	tim10-1 inh	TIM10 inh	tim23-1 confirm
c1ccc(-c2nc(NCc3cccs3)c3ccccc3n2)cc1	51*	-5	43	-4	28	46*
CCOC(=O)C1CCN(C(=O)c2ccc(S(=O)(=O)Nc3ccccc3OC)cc2)CC1	14	7	-13	5	2	.
COc1ccc2cc(S(=O)(=O)NC3CC(C)(C)NC(C)(C)C3)ccc2c1	7	9	-5	11	8	.
O=C(Cc1ccc(NC(=O)C2CCCN(C(=O)CCc3ccccc3)C2)cc1)Nc1cccc(C(=O)N2CCCC2)c1 (centres undefined)	.	-5	0	.	.	.
CC(c1ccccc1)n1c(-c2ccc(Cl)cc2)n[nH]c1=S (centres undefined)	55*	10	-9	2	25	27
O=[N+]([O-])c1ccc(COc2ccc(CN3CCCC3)cc2)cc1	.	-3	-6	.	.	.
Cc1ccc(C(=O)NCCNC(=O)c2ccco2)cn1	7	-5	-6	-9	-1	.
Cc1ccc(NC(=S)Nc2ccc(OC(F)F)c(Cl)c2)cc1Cl	.	1	8	.	.	.
O=C1NC(Cc2ccc(O)cc2)c2nc3ccc(F)cc3c(=O)n2-c2cc(Cl)ccc21 (centres undefined)	.	4	10	.	.	.
CC(C)CCNc1nc(N)c([N+](=O)[O-])c(N2CCCCCC2)n1	50*	1	-33	21	26	32
CCCCc1c(C)nc2ccc(C)cc2c1SCCC(=O)O	55*	9	11	22	10	34
Cc1cccc(C)c1Nc1nnc(SCC(=O)c2ccc(Br)s2)s1	52*	6	-10	39	36	61*
CS/C(Nc1cc(Cl)ccc1Cl)=C(/C#N)C(=O)c1ccco1	59*	34	-5	33	25	52*
COc1ccc(/C=C2/C(=O)N(c3ccccc3)N=C2C)cc1Br	56*	76*	-28	32	21	45*
Cc1ccc(C)c(Nc2nc(-c3cccnc3)cs2)c1	50*	-44	-4	19	19	15
O=C(NCc1ccccc1)C1CC(=O)N(C2CCCCC2)C1 (centres undefined)	7	1	23	10	10	.
O=C(CN1CCCCC1)Nc1nnc(-c2ccc([N+](=O)[O-])cc2)s1	91*	15	-4	-10	6	24
COC(=O)Sc1nnc(-c2ccc(Br)cc2)o1	60*	.	.	10	22	52*
O=C(Nc1ccc2nn(-c3ccccc3)nc2c1)c1cccnc1	52*	1	17	-13	8	37
CCOC(=O)c1cccnc1SCc1cc(=O)n2ccccc2n1	71*	1	4	17	-5	65*
C#CCOCCOCCOCCNc1nc(N2CCOCC2)nc(N2CCN(C(=O)Cn3cc(CCCCN)nn3)CC2)n1	.	-8	15	.	.	.
OCC1=C[C@@H](O)[C@@H]2C=CO[C@@H](O[C@@H]3O[C@H](CO)[C@@H](O)[C@H](O)[C@H]3O)[C@H]12	5	1	-14	19	2	.
CN(C)C(CNC(=O)c1cccc(C(F)(F)F)c1)c1ccco1 (centres undefined)	12	-2	-142	11	5	.
Cc1nc(NC(=O)CSC2=NCCS2)sc1C(=O)N(C)C	6	1	5	6	10	.
Clc1cncc(Cl)c1N/N=C/c1ccncc1	54*	16	2	0	18	25
SMILES	tim23-1 inh	Beta2AR agonist	PfHsp90 yeast 2	tim10-1 inh	TIM10 inh	tim23-1 confirm
Cc1ccc(O)c(C(=O)c2cnn(C(=O)Cc3csc(C)n3)c2)c1	59*	20	6	37	21	57*
Cc1ccccc1C(=O)Oc1cccc2c(O)cccc12	72*	16	-15	28	30	49*
COc1ccc(-c2noc(CNC(=O)c3ccc4c(c3)OCO4)n2)cc1	53*	-6	-16	-38	3	38
COc1ccccc1C(CNC(=O)c1cccc(S(=O)(=O)NCc2ccccc2)c1)N(C)C (centres undefined)	-30	-5	-6	-26	-30	.
Cc1cc(C(C)(C)C)cc(C)c1COC(=O)CN1C(=O)NC2(CCCC2)C1=O	28	-4	-1	19	2	.
C#CCOCCOCCOCCNc1nc(N2CCN(C(=O)CCCCCCCCCCNC(=O)[C@H]([C@@H](C)CC)n3cc(CCCCN=C(N)N)nn3)CC2)nc(N2CCN(C(=O)CCCCCCCCCCNC(=O)[C@H](CCCCN)n3cc(C[C@@H](C)CC)nn3)CC2)n1	52*	.	.	26	18	45*
O=C(Cn1cnc([N+](=O)[O-])n1)c1ccc(O)c(O)c1	-2	-2	-2	3	12	.
Cc1ccc(-c2nnc(OCc3cccnc3)c3ccccc23)cc1	53*	-10	.	30	-14	54*
